# FLuc counter: firefly luciferase modulation, counter-screen for miR-21 project | P08659 | 360,000 compounds, 6.9% hits | purified FLuc, Km substrates, luminescence inhibition | Potency, µM (top dose mostly 57.5 µM), without a hit: top-dose activity change, negative = inhibition, actives largely listed as inhibitors;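 note: plate controls were vehicle for no effect and reference inhibitor for full effect; nearly all actives have a fitted effect of over 55% in size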
# Target sequence (P08659 whole entry, looked up): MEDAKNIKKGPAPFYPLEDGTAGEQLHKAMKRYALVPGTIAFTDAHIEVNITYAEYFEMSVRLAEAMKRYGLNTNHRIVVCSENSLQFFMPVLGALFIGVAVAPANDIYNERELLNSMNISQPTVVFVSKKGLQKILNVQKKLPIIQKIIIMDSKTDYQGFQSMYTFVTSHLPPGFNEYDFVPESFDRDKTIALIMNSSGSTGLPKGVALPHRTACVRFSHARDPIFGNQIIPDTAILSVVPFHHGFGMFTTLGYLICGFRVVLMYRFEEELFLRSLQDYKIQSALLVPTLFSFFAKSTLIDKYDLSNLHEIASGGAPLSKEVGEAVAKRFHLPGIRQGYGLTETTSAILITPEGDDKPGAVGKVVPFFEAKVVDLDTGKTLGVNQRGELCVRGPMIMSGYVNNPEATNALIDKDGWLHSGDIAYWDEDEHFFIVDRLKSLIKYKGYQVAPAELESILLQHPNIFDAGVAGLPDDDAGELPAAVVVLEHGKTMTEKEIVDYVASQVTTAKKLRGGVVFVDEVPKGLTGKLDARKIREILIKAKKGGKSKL
#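 Purified P. pyralis luciferase, 10 nM final, with Km-level 10 uM D-luciferin and 10 uM ATP in 50 mM Tris acetate pH 7.5, 10 mM Mg acetate, 0.01% Tween-20, 0.05% BSA; 6-point qHTS titration about 60 µM downward; luminescence read.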
# SMN2 splice up: SMN2 splice variant enhancement; 210,000 compounds, 2.8% hits; HEK293 SMN2-luciferase splicing reporter, luminescence, 30-36 h; Potency, µM (series often up to 46.1 µM), for the others: top-dose activity change, positive = activation, most hits filed as activators; AID 1458; note: % of control where 0% means no effect; nearly all actives have a fitted effect of over 55% in size
#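 HEK293 cells carry an SMN2 minigene-luciferase reporter in which exon 7 inclusion puts luciferase in frame. Cells were seeded at 2000 cells/well, attached for 10-12 hours, then exposed to compounds for 30-36 hours at 37C before ONE-Glo luminescence.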
# NPC1 promoter act: NPC1 promoter activation | Huh7 NPC1 promoter luciferase reporter, 24 h | Potency, µM (top dose mostly 9.22 µM), inactives show at the top dose activation, actives largely listed as activators | 320,000 compounds, 2.4% hits; note: % of control where 0% means no effect; nearly all actives have a fitted effect of over 60% in size
#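 Stable NPC1-promoter luciferase Huh7 line; cpd (DMSO) 24 h, 37 °C, 5% CO2; Amplite luciferase reagent 10 min RT; luminescence readout. qHTS format.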
# ELG1 genotox: inducers of genotoxicity in HEK293T ELG1-luciferase cells | Potency, µM (series often up to 46 µM), for inactives: top-dose activity change, positive = activation, actives largely listed as activators | HEK293T ELG1-luciferase reporter, luminescence, 16 h | 330,000 compounds, 1.3% hits; note: % of control where 0% means no effect; nearly all actives have a fitted effect of over 60% in size
#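 Genotoxic stress is detected as increased luminescence from luciferase-tagged ELG1 in HEK293T cells, measured with ONE-Glo after a 16 hr treatment at 37 °C.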
# Rab9 prom act: activators of Rab9 promoter; Huh7 Rab9 promoter-luciferase reporter, luminescence, 24 h; 320,000 compounds, 2.8% hits; AID 485297; Potency, µM (doses to about 9.22 µM), for the others: top-dose activation, negative = inhibition, hits mostly activators; note: % of control where 0% means no effect; nearly all actives have a fitted effect of over 60% in size
#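 Using Huh7 cells stably transfected with Rab9 promoter–luciferase, compounds were incubated 24 h at 37 °C, 5% CO2; luciferase luminescence was read 10 min after reagent addition.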
# ELG1 DNA repair: inhibitors of ELG1-dependent DNA repair in HEK293T cells; HEK293T ELG1-luciferase reporter, luminescence, 16 h; DNA damage induced by 5-fluorouridine; Potency, µM (doses to about 46.1 µM), for inactives: at the highest dose activity change, negative = inhibition, usual class: inhibitors; AID 504467; 330,000 compounds, 2.3% hits; note: % is set by controls: 0 for no effect and ±100 for the full control effect; nearly all actives have a fitted effect of over 55% in size
#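 Reporter activity after DNA damage by 5-fluorouridine is monitored. Compound-treated cells incubate 16 hr at 37 °C, then ONE-Glo is added for 30 min before luminescence reading.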
# Active calls of the source: *; u = inconclusive; x = no result given; [ ] = another dose, or the depositor's remark. Rows were chosen to be rich in hits. Some 9.4% of all compounds tested hit in one or more screens of this group. Calls come from the whole dose curve; as a rule, active = well fitted curve in the direction sought with a large enough effect; inconclusive = small, poorly fitted or top-dose-only effect, or another doubt; inactive = no such curve, though single readings can be large; an effect the other way counts as inactive or inconclusive. Potency is the fitted concentration of half-maximal effect.
SMILES,FLuc counter,SMN2 splice up,NPC1 promoter act,ELG1 genotox,Rab9 prom act,ELG1 DNA repair
Cn1ccc(NC(=O)c2ccc(Cl)cc2Cl)n1,11µM*,x,4µM*,u,2.5µM*,u
Brc1ccc(OCCCOc2cccc3cccnc23)cc1,u,x,1%,7%,1%,u
S=C(Nc1nc2c(s1)CCCC2)NC1CC1,12µM*,x,u,u,2.5µM*,u
O=C(/C=C\c1ccccc1[N+](=O)[O-])Nc1ccccc1,11µM*,18µM*,u,u,2µM*,u
O=C(Nc1ccc2[nH]ncc2c1)c1ccccc1Br,17µM*,x,3.2µM*,8%,u,u
Cc1ccc(N=Cc2sc(O)c3ccccc23)c(C)c1,u,11µM*,u,11%,1µM*,u
CCc1ccccc1NS(=O)(=O)c1ccc2c(c1)CCCN2C(=O)C1CCC1,-11%,x,x,x,x,x
Cc1nnc2sc(-c3ccc(N(C)C)cc3)nn2c1=O,7.6µM*,x,3.2µM*,16µM*,u,u
O=C(NCCc1ccccn1)c1cc(-c2ccccc2Cl)nc2ccccc12,5%,-49%,1%,-2%,9%,u
O=C(Nc1nc2c(Cl)cccc2s1)c1ccc([N+](=O)[O-])o1,u,x,-2%,-12%,9%,u
Cc1cc(C(=O)N/N=C/c2ccc([N+](=O)[O-])cc2)c2ccccc2n1,-3%,x,-31%,5%,-15%,u
COc1ccccc1N=Nc1c(C)[nH]n(-c2ccccc2)c1=O,11µM*,x,u,-3%,u,11%
Cc1cc2nc(-c3ccc(OCc4ccc(F)cc4)cc3)cc(C(F)(F)F)n2n1,-8%,-6%,x,x,x,x
COc1ccccc1NC(c1ccc(Cl)cc1)c1nnc(-c2cccc(F)c2)o1 (stereo not drawn),u,-5%,x,x,x,x
CC(C)(C)c1ccc(NC(=O)COc2ccc(-n3ccnc3)cc2)cc1,15µM*,x,0%,-4%,-23%,u
CCOC(=O)Cc1c(C)nc2c(-c3cccc(Br)c3)cnn2c1C,-3%,-10%,-3%,3%,6%,-3%
CC(C)C(Nc1ncnc2c1oc1ccccc12)C(=O)O (stereo not drawn),-16%,x,-2%,5%,1%,6%
CC(=O)Nc1ccc(NC(=O)CSc2nnc(NC(=O)Cc3ccc(F)cc3)s2)cc1,2%,x,7%,25%,2%,1%
O=C(Cc1ccc(-n2c(=O)c3ccccc3n(Cc3ccc(F)cc3)c2=O)cc1)NCC1CCCO1 (stereo not drawn),0%,9%,-1%,1%,-1%,10µM*
Cc1cc(/C=N/NC(=O)c2cccs2)c(C)n1-c1cnccn1,4.8µM*,x,2µM*,7.3µM*,3.5µM*,u
Cc1nn(CCC(=O)Nc2cc(F)ccc2F)c(=O)c2nn(-c3ccccc3)c(C)c12,-1%,x,x,x,x,x
Cc1[nH]c2ccccc2c1C(=O)COC(=O)C1CCC1,15µM*,x,-2%,0%,1%,-4%
CCn1c(O)c(/C=C2\C=Nc3ccccc32)sc1=O,2.7µM*,22µM*,u,6.5µM*,1.4µM*,u
O=C(Nc1cccc(NC(=O)c2cccs2)c1)c1ccc2c(c1)OCCO2,7.6µM*,x,23%,2%,30%,10%
O=C(NNc1nc(-c2ccccc2)cs1)c1ccco1,u,23%,3%,11%,0%,u
SMILES,FLuc counter,SMN2 splice up,NPC1 promoter act,ELG1 genotox,Rab9 prom act,ELG1 DNA repair
S=C(c1ccc(-c2cc(Cl)ccc2Cl)o1)N1CCCCC1,17µM*,-36%,3%,-3%,-4%,21%
O=C(/C=C/c1ccc(F)cc1)N1CCCN(C(=O)/C=C/c2ccc(F)cc2)CC1,u,-11%,3%,0%,17%,-12%
Cc1ccc2c(=O)c(C(=O)NCc3cccs3)c[nH]c2c1,17µM*,-1%,17%,16%,u,u
CC[C@H](C)[C@H](NC(=O)[C@H](CCCN=C(N)N)NC(=O)[C@H](CCCN=C(N)N)NC(=O)[C@H](CC(C)C)NC(=O)[C@H](Cc1ccccc1)NC(=O)CNC(=O)CN)C(=O)N[C@@H](CCCN=C(N)N)C(=O)N1CCC[C@H]1C(=O)N[C@@H](CCCCN)C(=O)N[C@@H](CC(C)C)C(=O)N[C@@H](CCCCN)C(=O)O,x,7%,x,x,x,x
O=C(O)c1cccc(NC(=O)c2cn(-c3ccccc3)nc2-c2ccc(F)cc2)c1,4.8µM*,x,-4%,9%,22%,17%
COc1ccc2cc3c(N)nn(C(=O)Cc4c[nH]c5ccccc45)c3nc2c1,u,x,22%,-8%,0%,1.5µM*
CCc1ccc(CNC(=O)CSCc2cnn(-c3ccccc3)c2-n2cccc2)cc1,-17%,-3%,x,x,x,x
COc1ccc(-c2nc(Cn3c(SCc4cccc(C(F)(F)F)c4)nc4cccnc43)c(C)o2)cc1OC,-1%,x,x,x,x,x
Cc1nc2ccc(NC(=O)COc3ccccc3F)cc2s1,u,u,26%,u,u,u
CC(C)(C)c1nnc(NC(=O)COc2ccc3c(c2)OCO3)s1,12µM*,x,3.5µM*,u,u,u
Cc1ccc2nc(NC(=O)C3CCN(S(=O)(=O)c4cccc5nsnc45)CC3)sc2c1,-17%,-95%,-3%,-12%,-17%,16µM*
COC(=O)c1cccc(S(=O)(=O)N(Cc2ccco2)Cc2cc3cc(OC)c(OC)cc3[nH]c2=O)c1,7%,8%,0%,-5%,-2%,23µM*
Nc1ccc(-c2nnc(-c3ccc(N)cc3)o2)cc1,3.4µM*,x,3.5µM*,16µM*,3.5µM*,u
Cc1ccc(S(=O)(=O)NC(Cc2ccccc2)C(=O)NN)cc1 (stereo not drawn),1%,x,-1%,-4%,0%,-2%

# Screening results deposited in PubChem by National Center for Advancing Translational Sciences (NCATS).
